Experiment [1] can be described thus: compounds binding Alexa647 anti-His antibody – biochemical, small-molecule microarray, 635 nm fluorescence, artefact control for SMM control protein annotation, primary screen (AID 1128).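 Further: score merges feature fluorescence with signal-to-noise for each printed compound spot.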 The settings on record: higher = more signal.
Experiment [2] deals with Human papillomavirus type 1a E7 protein (residues 1-88). Put plainly: HPV1a E7 small-molecule binders, primary screen, biochemical, small-molecule microarray, residues 1-88, 635 nm (AID 1129). The note with it: small-molecule microarray binding, fluorescence 635 nm; higher = more signal.
In experiment [3] the target is Focal adhesion kinase 1 (Homo sapiens) (UniProt Q05397). Put plainly: PTK2 protein binding on printed compound slides – biochemical, small-molecule microarray, 635/667 nm fluorescence, BSA, DTT, primary screen (AID 1130).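 Further: composite of spot emission at 667 nm and signal to noise over triplicate slides.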 The note with it: 635 nm fluorescence, higher = more signal.
The test system of experiment [4] is Fibrinogen (Alexa647-labelled). Put plainly: Alexa647-fibrinogen binding to printed small molecules – biochemical, small-molecule microarray, 635/667 nm fluorescence, artefact control for SMM control-protein annotation, profiling panel (AID 1131).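 Further: z-score merges 667 nm fluorescence with per-spot signal-to-noise over triplicate slides.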 The settings on record: fibrinogen-A647 binding fluorescence, higher = more signal.
In experiment [5] the target is Follistatin (Homo sapiens) (UniProt P19883). Put plainly: FST protein binding to printed compounds – biochemical, small-molecule microarray, 635/667 nm fluorescence, primary screen (AID 1132). The settings on record: 635 nm fluorescence, higher = more signal.
Experiment [6] addresses Fibroblast growth factor 2 (Homo sapiens) (UniProt P09038). Put plainly: basic fibroblast growth factor binding to printed compounds – biochemical, small-molecule microarray, 635/667 nm fluorescence, primary screen (AID 1133). The settings on record: FGF2, fluorescence 635/667, higher = more signal.
A short description of experiment [7]: JC-1 mitochondrial potential readout, lung cancer cells – cell-based, A549, JC-1 fluorescence, basal, 24 h, 100 nL, profiling panel (AID 1138).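 Further: A549 lung adenocarcinoma cells under basal conditions with no added stimulus; test concentration not given here.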 The settings on record: higher = more signal.
A further experiment deals with Lefty1. Put plainly: Lefty1 protein binding to printed compounds – biochemical, small-molecule microarray, 635/667 nm fluorescence, primary screen (AID 1139). The settings on record: fluorescence 635/667, higher = more signal.
The subject of experiment [8] is wheat germ agglutinin (Triticum aestivum), Alexa647-labelled. Put plainly: Alexa647-WGA lectin binding to printed small molecules – biochemical, small-molecule microarray, 635/667 nm fluorescence, artefact control for SMM control-protein annotation, profiling panel (AID 1140).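 Further: score merges 667 nm feature emission with signal to noise over triplicate slides.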 The note with it: WGA-A647 binding, 635 nm fluorescence, higher = more signal.
For experiment [9], the target named is Luciferin 4-monooxygenase (Photinus pyralis) (UniProt P08659). Put plainly: inhibition of purified Photinus pyralis luciferase – biochemical, luminescence, purified enzyme, 2006 set, primary screen (AID 1141).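 Further: cell-free assay with purified firefly luciferase at 100 ng per well in PBS; test concentration not given here.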 The note with it: purified firefly luciferase, SteadyGlo luminescence, 30 min; higher = more signal, called active from +8 up or from −8 down.
Experiment [10] has as its system Wnt5a (protein binding on small-molecule microarray). Put plainly: small molecules binding Wnt5a protein – biophysical, small-molecule microarray, 635/667 nm fluorescence, primary screen (AID 1142).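 Further: fluorescence read at 667 nm with signal to noise per printed feature.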 The note with it: 635 nm fluorescence, higher = more signal.
The nature of experiment [11]: ATP-based viability of Huh7 replicon cells – cell-based, CellTiter-Glo luminescence, basal, 48 h, cytotoxicity control for HCV replication inhibitor project, primary screen (AID 1143).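 Further: Huh7 hepatoma cells carrying a hepatitis C replication reporter with no stimulus; test concentration not given here.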 The note with it: higher = more signal, called active from +8 up or from −8 down. (In general: Replicon systems follow genome replication, usually without infectious particles.)
Experiment [12] can be described thus: Pseudomonas biofilm growth suppression – PAO1 strain, BacTiter-Glo luminescence, LB-PBS, primary screen (AID 1144). The settings on record: P. aeruginosa PAO1 biofilm, 12 h, higher = more signal.
Experiment [13] in a line: basal CRE-LacZ reporter activity in PC12 – cell-based, unstimulated, primary screen (AID 1145). The settings on record: no forskolin, luminescence, 4.5 h, higher = more signal, called active from +8 up or from −8 down.
Experiment [14] can be described thus: forskolin-driven CRE-LacZ activity in PC12 – cell-based, CRE-LacZ reporter, forskolin-stimulated, primary screen (AID 1146).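 Further: PC12 cells with 6xCRE LacZ reporter stimulated by forskolin 10 µM; beta-galactosidase reporter signal reflecting CREB driven transcription.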 The note with it: luminescence, 4.5 h, higher = more signal, called active from +8 up or from −8 down.
Experiment [15] has as its target Streptavidin (Streptomyces avidinii) (UniProt P22629). Put plainly: compounds binding control protein streptavidin – biophysical, small-molecule microarray, 635/667 nm fluorescence, artefact control for SMM compound annotation, primary screen (AID 1147).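 Further: signal reflects streptavidin binding to arrayed compounds as a control protein.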 The settings on record: higher = more signal.
Experiment [16] can be described thus: probe aInhba binding on compound microarray – biochemical, small-molecule microarray, 635/667 nm fluorescence, primary screen (AID 1148).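 Further: score merges 667nm spot fluorescence with signal-to-noise for antibody binding to printed compounds.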 The settings on record: higher = more signal.
Experiment [17] has as its target Torsin-1A (Homo sapiens) (UniProt O14656). Put plainly: TOR1A wild-type binding on microarray – cell lysate, small-molecule microarray, lysate, 635/667 nm, primary screen (AID 1149). The note with it: COS7 hTOR1A-WT lysate, 635 nm fluorescence, higher = more signal.
Experiment [18] shares this target. Put plainly: torsin A mutant lysate binding on microarrays – cell lysate, small-molecule microarray, COS7 lysate, 635/667 nm fluorescence, primary screen (AID 1150).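 Further: score pools 667 nm emission and signal to noise measuring lysate protein binding.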 The note with it: COS7 hTOR1A mutant lysate, 635 nm fluorescence, higher = more signal.
In experiment [19] the test system is Sonic hedgehog protein (Shh). Put plainly: Sonic hedgehog microarray binding compounds – biochemical, small-molecule microarray, 635/667 nm fluorescence, primary screen (AID 1151).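 Further: Shh protein binding to compounds spotted on small-molecule microarray slides; score combines spot fluorescence intensity with signal-to-noise across triplicate slides.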 The settings on record: 635 nm fluorescence, higher = more signal.

Experimental findings from PubChem BioAssay are described below.

The source made the active and inactive calls. Unless noted, how the calls were made is not given here.

Follistatin (Homo sapiens), sequence (P19883 whole entry, looked up): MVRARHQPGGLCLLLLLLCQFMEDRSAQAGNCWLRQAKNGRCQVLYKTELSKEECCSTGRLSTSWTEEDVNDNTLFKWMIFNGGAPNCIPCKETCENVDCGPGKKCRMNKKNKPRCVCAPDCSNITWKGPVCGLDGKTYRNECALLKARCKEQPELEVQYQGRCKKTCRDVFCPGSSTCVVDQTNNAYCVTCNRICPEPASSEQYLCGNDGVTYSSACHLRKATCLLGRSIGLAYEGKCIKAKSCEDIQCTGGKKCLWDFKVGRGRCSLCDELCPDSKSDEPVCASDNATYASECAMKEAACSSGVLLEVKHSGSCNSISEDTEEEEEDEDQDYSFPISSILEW
Luciferin 4-monooxygenase (Photinus pyralis), sequence (P08659 whole entry, looked up): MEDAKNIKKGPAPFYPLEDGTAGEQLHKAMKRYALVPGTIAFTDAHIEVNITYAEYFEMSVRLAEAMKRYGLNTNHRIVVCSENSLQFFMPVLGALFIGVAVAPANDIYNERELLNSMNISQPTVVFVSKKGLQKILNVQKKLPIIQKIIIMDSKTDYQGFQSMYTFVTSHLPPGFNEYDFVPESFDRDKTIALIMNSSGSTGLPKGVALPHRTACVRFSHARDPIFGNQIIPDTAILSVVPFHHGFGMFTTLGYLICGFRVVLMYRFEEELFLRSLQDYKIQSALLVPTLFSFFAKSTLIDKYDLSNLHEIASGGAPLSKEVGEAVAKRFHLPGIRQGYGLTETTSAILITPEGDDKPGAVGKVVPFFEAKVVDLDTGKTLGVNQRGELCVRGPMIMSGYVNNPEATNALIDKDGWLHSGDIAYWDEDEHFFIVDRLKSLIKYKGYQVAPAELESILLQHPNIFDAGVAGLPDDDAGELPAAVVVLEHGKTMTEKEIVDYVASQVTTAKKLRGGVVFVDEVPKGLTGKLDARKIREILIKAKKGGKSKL
Streptavidin (Streptomyces avidinii), sequence (P22629 whole entry, looked up): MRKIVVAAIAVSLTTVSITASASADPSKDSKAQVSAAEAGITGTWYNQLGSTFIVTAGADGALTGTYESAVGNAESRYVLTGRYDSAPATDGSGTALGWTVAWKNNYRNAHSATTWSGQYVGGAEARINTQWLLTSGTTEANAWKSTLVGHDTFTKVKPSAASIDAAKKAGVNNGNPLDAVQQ
Focal adhesion kinase 1 (Homo sapiens), sequence (Q05397 whole entry, looked up): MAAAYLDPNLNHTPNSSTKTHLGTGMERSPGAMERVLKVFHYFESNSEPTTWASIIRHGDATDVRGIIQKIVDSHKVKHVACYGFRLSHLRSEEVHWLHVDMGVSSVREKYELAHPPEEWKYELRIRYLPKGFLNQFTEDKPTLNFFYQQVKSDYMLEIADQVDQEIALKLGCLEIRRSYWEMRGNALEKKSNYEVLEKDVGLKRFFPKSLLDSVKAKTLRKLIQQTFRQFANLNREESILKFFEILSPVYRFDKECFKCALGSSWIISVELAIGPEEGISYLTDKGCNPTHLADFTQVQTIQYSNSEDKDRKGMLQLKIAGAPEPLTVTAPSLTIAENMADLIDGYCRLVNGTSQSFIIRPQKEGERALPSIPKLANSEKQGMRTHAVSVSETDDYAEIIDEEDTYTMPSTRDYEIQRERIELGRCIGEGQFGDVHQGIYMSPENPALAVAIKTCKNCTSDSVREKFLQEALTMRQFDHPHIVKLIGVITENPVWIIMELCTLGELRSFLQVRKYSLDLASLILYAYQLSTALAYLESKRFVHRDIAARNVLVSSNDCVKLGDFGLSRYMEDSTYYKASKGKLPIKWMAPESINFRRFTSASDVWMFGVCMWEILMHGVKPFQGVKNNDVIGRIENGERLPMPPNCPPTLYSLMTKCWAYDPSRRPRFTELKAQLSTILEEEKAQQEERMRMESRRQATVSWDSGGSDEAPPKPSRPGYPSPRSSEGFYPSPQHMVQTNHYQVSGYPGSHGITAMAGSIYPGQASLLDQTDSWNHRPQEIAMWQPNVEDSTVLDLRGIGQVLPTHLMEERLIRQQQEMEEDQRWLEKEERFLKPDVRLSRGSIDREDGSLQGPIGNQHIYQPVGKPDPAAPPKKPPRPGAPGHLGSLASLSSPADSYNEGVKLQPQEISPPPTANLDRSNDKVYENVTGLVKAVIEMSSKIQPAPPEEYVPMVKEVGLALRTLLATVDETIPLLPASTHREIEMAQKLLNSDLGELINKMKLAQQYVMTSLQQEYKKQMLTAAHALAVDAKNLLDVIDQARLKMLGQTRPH
Torsin-1A (Homo sapiens), sequence (O14656 whole entry, looked up): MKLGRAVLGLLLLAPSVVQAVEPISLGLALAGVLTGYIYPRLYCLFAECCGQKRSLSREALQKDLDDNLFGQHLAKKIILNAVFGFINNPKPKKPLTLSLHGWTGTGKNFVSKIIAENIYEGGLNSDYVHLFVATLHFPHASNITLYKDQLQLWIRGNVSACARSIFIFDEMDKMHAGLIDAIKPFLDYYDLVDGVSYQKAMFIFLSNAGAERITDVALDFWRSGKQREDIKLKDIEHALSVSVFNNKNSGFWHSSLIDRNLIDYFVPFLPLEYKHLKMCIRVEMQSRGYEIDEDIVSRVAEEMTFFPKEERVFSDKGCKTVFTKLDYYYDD
Fibroblast growth factor 2 (Homo sapiens), sequence (P09038 whole entry, looked up): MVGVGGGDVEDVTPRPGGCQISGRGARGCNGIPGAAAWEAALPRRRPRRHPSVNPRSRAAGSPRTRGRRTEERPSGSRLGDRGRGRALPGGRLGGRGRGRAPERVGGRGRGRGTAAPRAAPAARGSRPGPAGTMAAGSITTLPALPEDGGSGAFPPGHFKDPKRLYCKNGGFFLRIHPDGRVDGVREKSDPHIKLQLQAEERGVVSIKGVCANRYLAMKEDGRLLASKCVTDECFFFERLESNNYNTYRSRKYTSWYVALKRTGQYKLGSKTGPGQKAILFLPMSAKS

As to `NC(=O)NCC#Cc1ccc2c(c1)[C@]1(C(=O)N2)[C@H](C(=O)Nc2nc3ccccc3s2)[C@H]2C(=O)O[C@H](c3ccccc3)[C@H](c3ccccc3)N2[C@@H]1c1ccc(OCCO)cc1`, the composite z-score was -0.497 in [1]; 0.094 in [2]; 0.268 in experiment [3]; -0.3 in [4]; 1.37 in experiment [5]; 0.746 in [6]. Further, the composite z-score is -0.276 with Lefty1; 0.441 in [8]; 0.262 in experiment [10]; 1.11 in [15]; 0.264 in experiment [16]; -0.657 in the experiment with Torsin-1A (Homo sapiens) [17]. The values for the composite z-score (in the experiment with Torsin-1A (Homo sapiens) [18]; in experiment [19]) were -0.628 and 0.287, respectively. Moreover, the z-score in experiment [7] was -2.21; in experiment [9], -1.96 (inactive); in [11], 0.378 (inactive); in experiment [12], -1.02 (inactive); in experiment [13] it was 0.182 (inactive); in [14], -0.199 (inactive).
Consider `CC(=O)n1cc(C(O)C2C=CC3C(=O)N(c4ccccc4)C(=O)C3N2Nc2ccccc2F)c2ccccc21` (stereo not given), for which the composite z-score was 1.01 in experiment [1]; 0.726 in experiment [2]; 0.251 in experiment [3]; 1.02 in [4]; -1.04 in experiment [5]; -0.89 in experiment [6]. Besides, the composite z-score in the experiment with Lefty1 was -0.274; in experiment [8] it was 0.0832; in experiment [10], -0.296; in [15], 0.0289; in experiment [16], -0.157; with Torsin-1A (Homo sapiens) [17], -0.561. Moreover, the composite z-score with Torsin-1A (Homo sapiens) [18] was 0.495; in experiment [19], -0.813. For the same compound, the z-score was -1.16 in experiment [7]; 1.34 (inactive) in [9]; -3.27 (inactive) in experiment [11]; -1.69 (inactive) in experiment [12]; -0.172 (inactive) in experiment [13]; 0.499 (inactive) in experiment [14].
On to `Cc1ccc(S[C@]2(C(=O)NCCN3CCOCC3)CC(=O)N(C3CCCCC3)[C@@H]2c2ccc(CO)cc2I)cc1`, for which the composite z-score in [1] turned out to be 0.893; in experiment [2] it was 1.2; in experiment [3], 1.14; in experiment [4], 0.926; in [5], 0.972; in [6] it was 0.236. Besides, the composite z-score in the experiment on Lefty1 is 1.21; in [8] it was 0.977; in experiment [10], 0.328; in experiment [15] it was 1.24; in experiment [16] it was -0.117; with Torsin-1A (Homo sapiens) [17] it was 0.383. For the same compound, the composite z-score with Torsin-1A (Homo sapiens) [18] stood at 1.15; in [19], 1.94. In addition, the z-score is 1.23 in experiment [7]; 0.827 (inactive) in experiment [9]; -2.19 (inactive) in experiment [11]; -0.435 (inactive) in experiment [12]; -0.231 (inactive) in experiment [13]; 0.341 (inactive) in [14].
With `C=CCC(OC(C)=O)[C@@H]1[C@@H](N(Cc2ccc(-c3cccc(C(F)(F)F)c3)o2)C(=O)Cc2ccc(OC)cc2)c2cc(OCCCO)ccc2N1C(=O)c1ccc2ccccc2n1` (stereo not given in full), the composite z-score is 0.292 in experiment [1]; -1.64 in experiment [2]; -0.236 in experiment [3]; -0.665 in experiment [4]; 0.767 in experiment [5]; -0.149 in [6]. The composite z-score is 0.0089 in the experiment on Lefty1; 0.113 in [8]; -0.162 in experiment [10]; -0.356 in experiment [15]; 0.0517 in [16]; 0.0833 with Torsin-1A (Homo sapiens) [17]. For the same compound, the results for the composite z-score (with Torsin-1A (Homo sapiens) [18]; in [19]) were -0.475 and 0.38, respectively. Moreover, the z-score was -0.448 in experiment [7]; 0.471 (inactive) in experiment [9]; -1.45 (inactive) in experiment [11]; 0.6 (inactive) in experiment [12]; 0.339 (inactive) in experiment [13]; 0.792 (inactive) in [14].
`C[N+](C)(C)CCCCCCNC(=O)[C@@H]1C[C@@H]2C(=O)N[C@@H](Cc3ccccc3)C(=O)N2[C@@H]1c1ccc(O)cc1`: the composite z-score is 2.13 in experiment [1]; 1.21 in experiment [2]; -0.371 in [3]; 0.533 in experiment [4]; 1.43 in experiment [5]; 1.65 in experiment [6]. Moreover, the composite z-score in the experiment on Lefty1 was 1.63; in experiment [8], 0.702; in [10] it was 0.42; in experiment [15] it was -0.0442; in experiment [16] it was -0.0039; with Torsin-1A (Homo sapiens) [17], 1.26. Also, the composite z-score with Torsin-1A (Homo sapiens) [18] is 0.984; in experiment [19] it was 2.07. Besides, the z-score was -0.247 in [7]; 0.344 (inactive) in experiment [9]; -0.267 (inactive) in [11]; -0.409 (inactive) in experiment [12]; -0.805 (inactive) in [13]; -0.327 (inactive) in experiment [14].
